PubChem BioAssay (NCI)
This is part of a sample that, as a whole, favours compounds with a hit. Of some 83,000 tested, about 20% had one in any assay.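 In brief: 96-well plates, 48 h treatment, single concentration, percent growth endpoint.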 A number with no mark means an inactive call. How the source made its calls: active means growth percent below 10; inactive means the rest.

Each compound was assayed on MDA-MB-231 breast (assay: NCI-60 one-dose screen, 48 h (100 = growth as untreated, 0 = no growth, -100 = all killed)). Settings: 10 µM unless noted.

Compound	growth
O=C1C(Cl)=C(NCCCN2CCOCC2)C(=O)c2ccccc21	97.3%
Oc1ccc2ccccc2c1C1NN=C(c2ccccc2)S1 (stereo unspecified)	38.7%
CCCCC/C=C\C/C=C/CCCCCCCCNC(=O)Nc1ccc([N+](=O)[O-])cc1	77.8%
Clc1ccc(Nc2ccnc(N3CCN(c4ccnc5cc(Cl)ccc45)CC3)n2)cc1	33.8%
Cc1ccc(S(=O)(=O)N(c2ccc(Cl)cc2)c2ccc(Br)cc2C(=O)O)cc1	119%
CCN1CCN(C(=S)SCC(=O)Nc2nc3ccc(OC)cc3s2)CC1	98%
Cn1c2ccccc2c2nn(Cc3ccccc3)c(=O)nc21	103%
Cn1c2ccccc2c2nn(C(=O)c3ccccc3)c(=O)nc21	120%
COc1ccc(OC2=C(C#N)C(=N)N3c4ccccc4Sc4ccccc4C3N2)cc1 (stereo unspecified)	60.8%
NC(=O)c1cc(I)ccc1NC(=O)COc1ccc(Cl)cc1Cl	107%
O=C1NC(=O)C(CSc2ccccc2)(c2ccccc2)N1 (stereo unspecified)	104%
C=C(C)COC(=O)c1ccccc1C(=O)OCC1(C)CO1 (stereo unspecified)	103%
COc1ccc(NC(=O)COc2ccccc2)c(C(N)=O)c1	44.1%
O=c1nc(NO)[nH]c(=O)n1Cc1ccc(F)cc1	122%
NC(=O)c1cc(I)ccc1NC(=O)COc1ccccc1	27.6%
O=C(Nc1ccccc1O)c1ccc(NS(=O)(=O)c2cccc3cccnc23)cc1	64%
